Measured values: PubChem BioAssay AID588413 (Sanford-Burnham Center for Chemical Genomics, 2011)
Screen size: about 340,000 compounds; about 2,500 (0.74%) were called active. The full list was thinned out, with actives kept by preference. A number with no mark means an inactive call.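 Rule for the calls: active = inhibition above about 55% (limit read from the data); inactive = the rest.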

test: blockers of Gli reporter signaling – luciferase luminescence, Sufu-KO-LIGHT cells, uHTS, primary screen (AID 588413); settings: Sufu-KO-LIGHT fibroblasts, at 5 µM, stronger effect = higher value;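 note: 0% = DMSO-treated cells and 100% = wells with medium but no cells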

Row | SMILES | inhibition
1 | O=C1CSC(=O)N1CCOCCN1C(=O)CSC1=O | -19.6%
2 | CC(CN1CCC(n2nccc2NC(=O)C2CCCC2)CC1)c1ccccc1 (stereo not given) | 8.83%
3 | C/C=C/c1ccc(OCC(=O)OCC(=O)Nc2c(C)nn(-c3ccccc3)c2C)c(OC)c1 | -14.7%
4 | Cc1cccc(C)c1NC(=S)N1CCCCCC1 | 3.64%
5 | CCOc1ccc(NC(=O)N(CC(C)C)CC(C)C)cc1 | -3.25%
6 | CC(C)CC(=O)NC(=S)NNC(=O)c1cccc([N+](=O)[O-])c1 | -4.7%
7 | COc1cccc2cc(C(=O)N3CCN(C(=O)c4ccccc4)CC3)c(=O)oc12 | 0.62%
8 | N#CCC(=O)NC(=O)NCC1CC1 | -8.84%
9 | CCOC(=O)c1sc2nc(C)nc(Nc3ccc(OC)c(OC)c3)c2c1C | 12.9%
10 | COCCn1c(C)cc(C(=O)COC(=O)/C=C/c2cccc(OC)c2)c1C | 0.01%
11 | CCCCn1nc(C(=O)OCC(=O)Nc2sccc2C(N)=O)c2ccccc2c1=O | -33%
12 | CCc1cccc2c3c([nH]c12)C(CC)(CC(=O)O)OCC3 (stereo not given) | -4.38%
13 | O=C(CCN1CCCO1)N1CCCC(N2CCN(c3cccc(C(F)(F)F)c3)CC2)C1 (stereo not given) | 8.15%
14 | O=C(CN(C(=O)c1csnn1)c1cccc(Cl)c1)NC1CCCC1 | -16.6%
15 | CN1CCN(C(=O)N2c3ccccc3CCc3ccccc32)CC1 | 0.29%
16 | CCn1nc(C(=O)Nc2ccc(N3CCOCC3)cc2)c2ccccc2c1=O | 6.24%
17 | Fc1ccc(CNc2nc3ccccc3n3nnnc23)cc1 | -6.79%
18 | CC(=O)c1cc(NC(=O)c2ccccc2)c(=O)oc1/C=C/N(C)C | 8.24%
19 | CCCn1cc(S(=O)(=O)c2ccc(C)cc2)c(=O)c2cc(OCC)ccc21 | 32.4%
20 | COc1ccc(/C(C)=N\NC(=O)c2ccc(-c3ccccc3)cc2)c(F)c1 | 2.32%
21 | CCCn1c2ccccc2c2cnn(CC(=O)NCCCN3CCCCC3CC)c(=O)c21 (stereo not given) | 12.7%
22 | CCC1=[N+]([O-])C(C)(/C(C)=N\O)N(O)C1(C)C (stereo not given) | 17.9%
23 | O=C(N/N=C/c1ccccn1)C12CC3CC(CC(C3)C1)C2 | -2.98%
24 | NC(=S)NN=C1CCCC(C(F)(F)F)C1 (stereo not given) | 4.43%

Row | SMILES | inhibition
25 | CN(Cc1ccc(CNC[C@H]2O[C@@H](n3cnc4c(N)ncnc43)[C@H](O)[C@@H]2O)o1)S(C)(=O)=O | -0.83%
26 | Cc1ccc(NC(=O)CN(C)CC(=O)Nc2cccc(F)c2)cc1[N+](=O)[O-] | 67.2% (active)
27 | CC(=O)Nc1ccccc1C(=O)C(=O)Nc1ccc(F)cc1 | -24.7%
28 | CCOC(=O)c1ccc(NC(=O)Cc2cccs2)cc1 | -48%
29 | CC1(C)CC(=O)c2sc(N)nc2C1 | 4.1%
30 | CCn1c(NCCc2ccc(OC)c(OC)c2)nc2c1c(=O)n(C)c(=O)n2C | 11.3%
31 | CC(=O)c1cccc(NC(=O)c2cc(C)nn2-c2ccccc2)c1 | 5.19%
32 | O=c1ccc2c(-c3ccccc3S(=O)(=O)O)c3ccc(O)c(O)c3oc-2c1O | 9.16%
33 | COc1cccc(C(=O)Nc2c3c(nn2-c2cccc(C)c2C)CS(=O)(=O)C3)c1OC | 5.94%
34 | C=CCO/N=C/C1=C(O)C(C(=O)OC)C(C)(C)CC1=O (stereo not given) | -5.83%
35 | CCCCCCCCn1c2c(c(=N)c3c1CCC3)CCCC2 | 89.4% (active)
36 | O=C(c1snnc1-c1ccccc1)N1CCOCC1 | 9.83%
37 | Cc1nnc(SCC(=O)Nc2cccc(N)c2)n1-c1ccccc1 | -28.9%
38 | COc1ccc(N2CCN(C(=O)C3CCN(S(=O)(=O)c4ccc(C)cc4)CC3)CC2)cc1 | 18.7%
39 | CNCC(O)c1ccc(O)c(O)c1 (stereo not given) | -2.95%
40 | Cc1ccc(S(=O)(=O)N(Cc2cc3ccccc3[nH]c2=O)CC2CCCO2)cc1 (stereo not given) | 64.1% (active)
41 | S=C(Cc1ccc(Cl)cc1)N1CCOCC1 | 2.66%
42 | Cc1ccc(S(=O)(=O)N2C[C@@H]3CCCC[C@@H]3[C@@H](C)[C@H]2c2cn(Cc3ccccc3)c3ccc(F)cc23)cc1 | 72.8% (active)
43 | CCN(CCO)C(=S)Nc1cc(C(=O)OC)ccc1C(=O)OC | 96.9% (active)
44 | Cc1cc(C(=O)N/N=C/c2ccccn2)c2ccccc2n1 | 1.36%
45 | Cc1ccc(CNC(=O)CCN2C(=O)[C@@H]3Cc4ccccc4CN3C2=O)cc1 | -9.51%
46 | CCn1c(C)cc(=O)cc1-c1ccc(Cl)cc1 | 8.82%
47 | CC(C)(C)c1cc(C(=O)NN)n(Cc2ccc(Cl)cc2Cl)n1 | -3.86%
48 | Cc1ccccc1C1=N/C(=C/c2cccnc2)C(=O)O1 | -7.01%

Row | SMILES | inhibition
49 | COc1cccc(CN(C)C(=O)CC23CC4CC(CC(C4)C2)C3)c1OC | -2.54%
50 | NC(=O)C1(Nc2ccccc2Cl)CCCC1 | 4.9%
51 | COc1ccc(CS(=O)/C(Cl)=C(/Cl)C(=O)Nc2ccc(OC)nc2)cc1 (stereo not given) | 68.1% (active)
52 | COc1cc(-c2nc(S(=O)(=O)c3ccc(Cl)cc3)c(N(C)C)o2)cc(OC)c1OC | 7.51%
53 | Cc1c(NC(=O)CSc2cccc3cccnc23)c(=O)n(-c2ccccc2)n1C | 8.55%
54 | CN(C)c1cc[n+](Cc2ccccc2)cc1 | 55.3% (active)
55 | CC(=O)N1CCCc2cc(S(=O)(=O)N3CCCC(C(=O)NCc4ccc(Cl)cc4)C3)ccc21 (stereo not given) | 27%
56 | O=C(O)CCCCCCCCc1cn(CN2C(=O)c3ccccc3C2=O)nn1 | -12.6%
57 | CC(C)c1ccc2c(c1)c(SC(C)(C)C)c(CC(C)(C)C(=O)O)n2Cc1ccc(Cl)cc1 | -0.1%
58 | O=C1NNC(c2ccccc2)=N/C1=C\c1ccc(Cl)cc1 | 5.34%
59 | COc1ccccc1N1CCN(C(=O)c2cc(=O)c3cc(C)cc(C)c3o2)CC1 | 56.9% (active)
60 | CCOC(=O)c1ccc(NC(=O)Cn2cnc3cc(C)c(C)cc32)cc1 | 65% (active)
61 | CCc1ccc(C2C(C#N)=C(N)N(N(C)C)C3=C2C(=O)CCC3)s1 (stereo not given) | -0.42%
62 | O=C(c1cc(COc2ccc(F)c(F)c2)on1)N1CCOCC1 | -41.7%
63 | COc1ccc(CC(=O)NCC(=O)N/N=C/c2cc(Br)ccc2OC)cc1 | -1.49%
64 | Cn1nccc1C(=O)NC1CCCc2c1cnn2-c1ccccc1F (stereo not given) | 77.6% (active)
65 | O=C(Cn1cc(C(=O)C2CC2)c2ccccc21)Nc1ccccc1Cl | 60.8% (active)
66 | CC(=NNC(=S)N1CCCCCC1)c1ccccn1 | 63.6% (active)
67 | COc1ccc2sc(-c3ccc(N(C)C)cc3)c(C#CCO)c2c1 | -3.68%
68 | C[C@]1(C(=O)NCCc2c[nH]c3ccccc23)C=C[C@@H](Cc2ccccc2)N1C(=O)c1ccccc1 | 6.62%
69 | CCOC(=O)CN(C(=O)COc1nc(-c2ccccc2)cc(C)c1C#N)c1ccc(F)cc1 | 5.59%
70 | O=C(NCCCN1CCCC1=O)C(=O)NCC1OCCN1S(=O)(=O)c1ccc(Br)cc1 (stereo not given) | 9.53%
71 | OCC1(Cc2ccccc2)CCN(Cc2cc3ccccc3o2)CC1 | 22.4%
72 | CCc1ccc(-n2c(SCc3cc(=O)n4cc(Br)ccc4n3)nc3[nH]ncc3c2=O)cc1 | 5.99%

Row | SMILES | inhibition
73 | COCCn1c(CN2CCC(Cc3ccccc3)CC2)nc2c1c(=O)n(C)c(=O)n2C | 66.7% (active)
74 | CCOC(=O)c1ccccc1NC(=O)c1c(N)n(C)c(=O)[nH]c1=O | 5.02%
75 | CC(=O)Nc1cccc(OCC(=O)/C=C2\N(C)c3ccccc3C2(C)C)c1 | 56.5% (active)
76 | CC1=NNC(=O)C1CCC(=O)N/N=C(\C)c1ccc(Cl)cc1 (stereo not given) | 3.52%
77 | CC1(C)CC2CC(C)(CN2c2ncnc3ccc(Br)cc23)C1 (stereo not given) | 62.2% (active)
78 | COC(=O)CC(CC(=O)OC)n1cccc1 | 6.12%
79 | COc1ccccc1C(CNC(=O)c1cccc(NS(=O)(=O)c2ccc(Br)cc2)c1)N(C)C (stereo not given) | 4.43%
80 | CCOC(=O)N(Cc1ccccc1)C1CC1 | 0.91%
81 | COc1cccc(NC(=S)NC(=O)c2c(Cl)c(C)nn2C)c1 | -24.8%
82 | CC1=Nn2c(nnc2-c2ccccc2)SC1 | 5.28%
83 | CC1(C)CC(N2CCN(C(c3ccccc3)c3ccccc3)CC2)=CC(=[N+]2CCCCC2)C1 | 89.2% (active)
84 | C=CCn1cc(C(=O)NCc2ccc(Cl)cc2)c(=O)c2cc(S(=O)(=O)N(CC)CC)ccc21 | 9.9%
85 | O=C(CC(O)(C(F)(F)F)C(F)(F)F)Nc1ccc(Cl)c(Cl)c1 | 78.9% (active)
86 | CC(=O)Nc1ccc(S(=O)(=O)N2CCN(C(=O)c3ccccc3F)CC2)cc1 | 4.91%
87 | Cc1nn(Cc2ccc(F)cc2)c(C)c1NC(=O)c1noc2c1CCc1ccccc1-2 | 6.19%
88 | O=C(NC1CCc2ccccc21)C12CN(Cc3ccccc3)CC1C(c1cccc([N+](=O)[O-])c1)=NO2 (stereo not given) | 6.88%
89 | CC(C)OC(=O)c1ccc(NCc2cc(O)ccc2O)cc1Cl | -6.82%
90 | CCN(CC(=O)Nc1cc(Cl)ccc1C)C(=O)CSCc1ccc(C)cc1 | 62.8% (active)
91 | CCC(C)(C)NC(=O)C(c1ccc(O)cc1)N(Cc1ccco1)C(=O)CCC(=O)Nc1ccccn1 (stereo not given) | -4.35%
92 | C=CCOC(=O)C1=C[C@@H](c2ccc3c(c2)OCO3)C[C@@H](OCCCCO)O1 | 98.8% (active)
93 | CCCN(C(=O)CSc1nnnn1C)c1c(N)n(Cc2ccccc2)c(=O)[nH]c1=O | -4.32%
94 | O=C(O)c1ccc(/C=C2\SC(=S)N(NC(=O)c3ccc(Br)cc3)C2=O)cc1 | 10%
95 | COc1cccc(-n2nc(C(=O)N3CCN(Cc4ccccc4)CC3)c3ccccc3c2=O)c1 | 11%
